Experimental data as given in PubChem BioAssay.
Calls of active or inactive are those of the source. Unless noted, the rule behind the calls is not given here.

Assays:
[1] = compound effects on lung adenocarcinoma cell viability – A549, calcein-AM fluorescence, 48 h, basal, profiling panel (AID 1162); conditions: higher = more signal; note: test concentration not given here
[2] = compound effects on differentiated 3T3-L1 adipocyte viability – cell-based, 3T3-L1 adipocytes, calcein-AM fluorescence, 48 h, basal, profiling panel (AID 1163); conditions: 3T3-L1 adipocytes viability, higher = more signal; note: test concentration not given here
[3] = compound effects on hepatocellular carcinoma cell viability – HepG2, calcein-AM fluorescence, 48 h, basal, profiling panel (AID 1164); conditions: higher = more signal; note: test concentration not given here
[4] = compound effects on multiple myeloma cell viability – MM1S, calcein-AM fluorescence, 48 h, basal, profiling panel (AID 1165); conditions: higher = more signal; note: test concentration not given here
[5] = calcein-AM signal in unstimulated myeloma cells – cell-based, calcein-AM fluorescence, 48 h, PK04 Diversity Set, profiling panel (AID 1166); conditions: RPMI8226 myeloma viability, higher = more signal;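 note: cells grown under basal conditions without added stimulus; test concentration not given here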
[6] = JC-1 mitochondrial signal, unstimulated HepG2 cells – cell-based, JC-1 fluorescence, 24 h, 100 nL compound, profiling panel (AID 1167); conditions: HepG2 mitochondrial potential, higher = more signal; note: test concentration not given here
[7] = JC-1 mitochondrial signal, unstimulated adipocytes – cell-based, JC-1 fluorescence, 3T3-L1 adipocytes, 24 h, 100 nL compound, profiling panel (AID 1168); conditions: JC-1 mitochondrial fluorescence, higher = more signal, called active from +8 up or from −8 down; note: test concentration not given here
[8] = JC-1 mitochondrial signal, unstimulated myeloma cells – cell-based, JC-1 fluorescence, RPMI8226, 24 h, 100 nL compound, profiling panel (AID 1169); conditions: JC-1 mitochondrial potential fluorescence, higher = more signal; note: test concentration not given here
[9] = JC-1 mitochondrial signal, unstimulated MM1S myeloma – cell-based, JC-1 fluorescence, 24 h, 100 nL compound, profiling panel (AID 1170); conditions: MM1S mitochondrial potential, higher = more signal; note: test concentration not given here
[10] = resazurin metabolic signal in A549 cells – cell-based, resazurin fluorescence, 24 h, PK04 Diversity Set, profiling panel (AID 1171); conditions: A549 viability, higher = more signal, called active from +8 up or from −8 down; note: test concentration not given here
[11] = resazurin metabolic signal in HepG2 cells – cell-based, resazurin fluorescence, 24 h, PK04 Diversity Set, profiling panel (AID 1172); conditions: HepG2 viability, higher = more signal; note: test concentration not given here
[12] = budding yeast growth changes without added modifier – OD600, strain BY4716, 24 h, basal condition, primary screen (AID 1173); conditions: S. cerevisiae BY4716 growth, OD600, 24 h; higher = more signal, called active from +8 up or from −8 down
[13] = viability profiling in MM1S myeloma cells – cell-based, resazurin fluorescence, basal, 24 h, PK04 Diversity Set, profiling panel (AID 1174); conditions: higher = more signal, called active from +8 up or from −8 down; note: test concentration not given here
[14] = target: Dihydroorotate dehydrogenase (quinone), mitochondrial (Plasmodium falciparum (isolate 3D7)) (UniProt Q08210); assay: inhibition of P. falciparum DHODH – biochemical, C-terminal His tag, absorbance 600 nm, primary screen (AID 1175); conditions: PfDHODH enzyme, DCIP absorbance 600 nm; higher = more signal, called active from +8 up or from −8 down;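 note: recombinant parasite enzyme with a five histidine tag at its C terminus; test concentration not given here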
Dihydroorotate dehydrogenase (quinone), mitochondrial (Plasmodium falciparum (isolate 3D7)), sequence (Q08210 whole entry, looked up): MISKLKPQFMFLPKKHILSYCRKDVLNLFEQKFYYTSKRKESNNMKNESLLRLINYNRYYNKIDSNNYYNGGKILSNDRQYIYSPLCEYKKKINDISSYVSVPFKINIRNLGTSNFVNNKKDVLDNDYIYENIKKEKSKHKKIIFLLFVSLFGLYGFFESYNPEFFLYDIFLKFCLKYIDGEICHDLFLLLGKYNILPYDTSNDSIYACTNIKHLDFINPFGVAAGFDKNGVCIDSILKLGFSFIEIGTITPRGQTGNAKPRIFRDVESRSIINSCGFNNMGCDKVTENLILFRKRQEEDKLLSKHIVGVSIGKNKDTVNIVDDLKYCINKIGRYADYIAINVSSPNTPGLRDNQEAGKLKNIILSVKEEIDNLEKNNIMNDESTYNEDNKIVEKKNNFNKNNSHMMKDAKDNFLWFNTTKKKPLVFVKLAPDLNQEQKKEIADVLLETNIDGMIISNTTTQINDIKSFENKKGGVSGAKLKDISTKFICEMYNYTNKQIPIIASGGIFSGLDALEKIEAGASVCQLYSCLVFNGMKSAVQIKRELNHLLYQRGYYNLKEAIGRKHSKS

[15] = inhibition of PAO1 biofilm formation – strain PAO1, LB-PBS medium, absorbance 600 nm, primary screen (AID 1176); note: test concentration not given here; conditions: P. aeruginosa PAO1 growth/biofilm, A600, 12 h; higher = more signal
[16] = growth modulation of vineyard yeast isolate – strain RM11-1a, OD600, basal, 24 h, primary screen (AID 1177);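 note: cultures grown under basal conditions with no added stressor; test concentration not given here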; conditions: S. cerevisiae RM11-1a growth, OD600, 24 h; higher = more signal, called active from +8 up or from −8 down
[17] = growth of efflux-deficient E. coli DRC39 – strain DRC39, OD650, 24 h, E. coli filamentation inducers, primary screen (AID 1178);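 note: growth measured as culture turbidity by optical density at 650 nm; test concentration not given here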; conditions: E. coli DRC39 acrAB, higher = more signal, called active from +8 up or from −8 down
[18] = growth of efflux-deficient E. coli DRC39 – strain DRC39, OD650, 48 h, E. coli filamentation inducers, primary screen (AID 1179);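 note: screen aims at cell division blockers that make cells filament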; conditions: E. coli DRC39 delta-acrAB growth, higher = more signal, called active from +8 up or from −8 down
[19] = viability profiling in RPMI8226 myeloma cells – cell-based, resazurin fluorescence, basal, 24 h, PK04 Diversity Set, profiling panel (AID 1180); conditions: higher = more signal;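 note: RPMI8826 multiple myeloma cell line at 5000 cells per well; test concentration not given here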
[20] = target: E3 ubiquitin-protein ligase XIAP (Homo sapiens) (UniProt P98170); assay: small molecules binding XIAP protein – biophysical, small-molecule microarray, fluorescence 635 nm, primary screen (AID 1181); conditions: higher = more signal;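 note: score merges 667 nm emission and signal to noise over triplicate slides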
E3 ubiquitin-protein ligase XIAP (Homo sapiens), sequence (P98170 whole entry, looked up): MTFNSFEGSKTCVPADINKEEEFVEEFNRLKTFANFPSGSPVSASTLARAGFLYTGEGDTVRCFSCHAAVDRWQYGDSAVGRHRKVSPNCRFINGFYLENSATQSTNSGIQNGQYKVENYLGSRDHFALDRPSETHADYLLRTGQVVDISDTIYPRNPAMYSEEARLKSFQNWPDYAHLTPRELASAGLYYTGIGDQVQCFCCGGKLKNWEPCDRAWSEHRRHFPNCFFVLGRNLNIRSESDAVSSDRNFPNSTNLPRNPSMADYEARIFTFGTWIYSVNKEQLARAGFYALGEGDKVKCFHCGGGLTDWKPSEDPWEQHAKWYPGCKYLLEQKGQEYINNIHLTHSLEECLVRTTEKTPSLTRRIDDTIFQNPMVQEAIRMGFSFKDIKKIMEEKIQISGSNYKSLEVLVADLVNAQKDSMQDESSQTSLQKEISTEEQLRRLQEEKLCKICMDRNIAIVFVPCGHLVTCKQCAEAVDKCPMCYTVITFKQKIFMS

Compound	z-score [1]	z-score [2]	z-score [3]	z-score [4]	z-score [5]	z-score [6]	z-score [7]	z-score [8]	z-score [9]	z-score [10]	z-score [11]	z-score [12]	z-score [13]	composite z-score [14]	z-score [15]	z-score [16]	z-score [17]	z-score [18]	z-score [19]	composite z-score [20]
CC(C)NC(=O)[C@@]1(c2ccc([N+](=O)[O-])cc2)CC(=O)N(CC23CC4CC(CC(C4)C2)C3)[C@@H]1c1ccc(CO)cc1	-1.34	0.999	-1.72	-2.06	-3.8	-1.38	-0.959 (inactive)	-0.6	-0.24	-2.03 (inactive)	-1.21	-0.692 (inactive)	-2.06 (inactive)	-0.257 (inactive)	0.792 (inactive)	0.311 (inactive)	-0.502 (inactive)	-0.655 (inactive)	-3.14	-0.0295
CN(C)CCCC[C@@H]1NC(=O)[C@H]2C[C@@H](C(=O)O)[C@@H](c3ccc(O)cc3)N2C1=O	0.151	1.73	0.326	-1.24	-0.817	-0.0533	0.419 (inactive)	-0.693	0.38	-0.569 (inactive)	-0.401	-1.23 (inactive)	0.41 (inactive)	-0.676 (inactive)	1.5 (inactive)	-0.304 (inactive)	0.679 (inactive)	-0.454 (inactive)	-0.34	2.02
CCOC(=O)c1cn(C[C@H](Cc2ccccc2)NC(=O)N[C@H](CO)CCc2oc(C(C)=O)c(C(=O)OC)c2C(=O)OC)nn1	-0.462	1.16	0.0702	-0.0594	-1.88	-1	0.871 (inactive)	-0.44	-0.0478	-0.636 (inactive)	-0.756	-2.76 (inactive)	0.225 (inactive)	-3.55 (inactive)	-0.227 (inactive)	-0.669 (inactive)	-0.124 (inactive)	-0.356 (inactive)	-0.458	-0.0835
C=CC1c2cc(O)c(OC)cc2CCN1C (stereo not given)	-1.24	0.281	0.0372	0.121	0.212	-1.17	-0.82 (inactive)	0.222	-0.67	-0.535 (inactive)	-0.582	-0.457 (inactive)	-0.728 (inactive)	-3.34 (inactive)	-0.283 (inactive)	-0.071 (inactive)	-0.0683 (inactive)	0.113 (inactive)	-1.16	0.031
COCCCNC(=O)[C@@H]1c2ccccc2C(=O)N(Cc2ccc(OC(F)(F)F)cc2)[C@H]1c1ccc(CO)cc1	0.927	-0.704	0.198	-0.0583	0.317	1.75	-0.436 (inactive)	-0.604	-0.29	0.469 (inactive)	0.201	0 (inactive)	-0.148 (inactive)	0.228 (inactive)	0.801 (inactive)	-1.06 (inactive)	0.454 (inactive)	-0.34 (inactive)	0.116	-0.219
CC(C)NC(=O)[C@@H]1c2ccccc2C(=O)N(Cc2ccc(OC(F)(F)F)cc2)[C@H]1c1ccc(CO)cc1	0.531	1.34	-0.315	1.09	-1.85	2.18	-1.32 (inactive)	0.24	-0.498	0.0746 (inactive)	-1.14	0.924 (inactive)	0.155 (inactive)	-4.48 (inactive)	0.627 (inactive)	0.91 (inactive)	-0.386 (inactive)	-0.664 (inactive)	0.808	-0.16
CC1CC/C=C\[C@H]2OC34C=CCN(c5ccc6ccccc6c5)C(=O)[C@H]3N(C(C)CO)C(=O)[C@@H]4C2C(=O)O1 (stereo not given in full)	-0.326	-4.43	1.05	1.6	-0.311	0.333	0.0486 (inactive)	0.195	-0.532	-0.0299 (inactive)	-0.0727	-0.36 (inactive)	-0.304 (inactive)	0.631 (inactive)	-0.236 (inactive)	0.853 (inactive)	0.0825 (inactive)	0.509 (inactive)	0.762	-0.208
O=C1C[C@@](C(=O)O)(c2ccc([N+](=O)[O-])cc2)[C@@H](c2ccc(CO)cc2)N1C1CCCCC1	0.903	-0.0886	-0.28	-1.43	-2.67	0.969	-1.22 (inactive)	-0.145	-0.247	0.361 (inactive)	-0.562	0.408 (inactive)	-0.544 (inactive)	-0.0999 (inactive)	-0.0123 (inactive)	1.3 (inactive)	0.576 (inactive)	-0.199 (inactive)	0.0311	-0.193
C=C(/C(=C/C[C@@H](OC(C)=O)c1cccc(OCCO)c1)c1cnc2ccccc2c1)C(C)C	0.295	1.53	0.224	-1.07	-1.97	-1.63	-0.436 (inactive)	-0.533	0.581	-0.322 (inactive)	-0.682	-0.517 (inactive)	-0.421 (inactive)	-3.98 (inactive)	-0.104 (inactive)	0.183 (inactive)	0.12 (inactive)	-0.406 (inactive)	0.213	-0.157
